For 8 compounds, growth results are on record in PubChem BioAssay (NCI).

Some test systems named below: SR leukemia; RPMI-8226 leukemia; OVCAR-8 ovarian; OVCAR-5 ovarian; OVCAR-4 ovarian; SK-OV-3 ovarian; IGROV1 ovarian; OVCAR-3 ovarian; HS 578T breast; NCI/ADR-RES ovarian; T-47D breast; BT-549 breast; MDA-MB-435 melanoma; SW-620 colon; MCF7 breast; HCT-116 colon; HCC-2998 colon; KM12 colon; MDA-MB-468 breast.
Test in all cases: NCI-60 one-dose screen, 48 h (100 = growth as untreated, 0 = no growth, -100 = all killed)
Holding throughout (conditions): 10 µM unless noted

About 83,000 compounds went through this panel and 20% of them were active in at least one assay; those are over-represented in the sample as a whole.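 Note: values are percent growth. 100 is the growth of untreated cells, values between 100 and 0 indicate rising inhibition; between -100 and 0 indicates cell death.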 Values without a mark were called inactive. Calls of active or inactive are those of the source. The calls were made as follows: active = growth percent below 10; inactive = the rest.

On to `Nc1nn2c(-c3cc4cc(Br)ccc4oc3=O)ccnc2c1N=Nc1ccccc1`, for which the growth in the assay on SR leukemia was 1.69% (active); in the assay with RPMI-8226 leukemia, 75.2%; in the assay with OVCAR-8 ovarian it was -14.9% (active); in the assay on OVCAR-5 ovarian, 16.8%; with OVCAR-4 ovarian, -5.33% (active); in the assay on SK-OV-3 ovarian it was -6.82% (active). Besides, the growth is 13.1% in the assay on IGROV1 ovarian; 27.1% in the assay with OVCAR-3 ovarian; -20.7% (active) with HS 578T breast; -16.7% (active) in the assay on NCI/ADR-RES ovarian; 29.6% with T-47D breast; -45.3% (active) in the assay with BT-549 breast. Besides, the growth in the assay with MDA-MB-435 melanoma is 71.2%; with SW-620 colon it was 50.7%; with MCF7 breast, 20%; in the assay with HCT-116 colon, 3.34% (active); in the assay on HCC-2998 colon, 30.2%; in the assay on KM12 colon, 26.1%. Also, the growth in the assay on MDA-MB-468 breast was 46.2%.
`Cc1ccc(C(=O)Nc2ccc(-n3ccnc3)c(C(F)(F)F)c2)cc1C#Cc1cnc2cccnn12`: the growth with SR leukemia is 13.8%; with RPMI-8226 leukemia, -4.27% (active); in the assay with OVCAR-8 ovarian it was 18.6%; in the assay on OVCAR-5 ovarian, 39.8%; in the assay on OVCAR-4 ovarian, 13.6%; in the assay with SK-OV-3 ovarian, 48%. In addition, the growth with IGROV1 ovarian was 20%; in the assay with OVCAR-3 ovarian it was 45.4%; with HS 578T breast it was -7.38% (active); in the assay with NCI/ADR-RES ovarian, 24.7%; in the assay on T-47D breast it was -13.3% (active); with BT-549 breast, -67.8% (active). Also, the growth was 11.3% with MDA-MB-435 melanoma; 31.2% in the assay on SW-620 colon; 25.1% in the assay on MCF7 breast; 0.409% (active) in the assay with HCT-116 colon; 29.9% with HCC-2998 colon; 21.9% in the assay on KM12 colon. For the same compound, the growth in the assay with MDA-MB-468 breast was -1.47% (active).
With `CC(C)CN1C(=O)/C(=C\C(=O)c2cc3ccccc3oc2=O)c2ccccc21`, the growth is 34.6% in the assay with SR leukemia; 85.4% in the assay on RPMI-8226 leukemia; 97.7% with OVCAR-8 ovarian; 111% in the assay with OVCAR-5 ovarian; 87.3% in the assay with OVCAR-4 ovarian; 104% in the assay with SK-OV-3 ovarian. In addition, the growth with IGROV1 ovarian was 87.7%; with OVCAR-3 ovarian it was 51.1%; in the assay on HS 578T breast it was 102%; with NCI/ADR-RES ovarian, 95.8%; with T-47D breast, 44.7%; in the assay with BT-549 breast, 111%. In addition, the growth in the assay on MDA-MB-435 melanoma was 98.8%; in the assay with SW-620 colon, 41%; in the assay on MCF7 breast, 58.1%; in the assay with HCT-116 colon, 91.2%; with HCC-2998 colon, 118%; in the assay with KM12 colon it was 103%. For the same compound, the growth with MDA-MB-468 breast is 32.6%.
For the compound `COc1ccc(N=Nc2c(N)nn3c(-c4cc5ccccc5oc4=O)ccnc23)cc1`, the growth with SR leukemia is 21%; with RPMI-8226 leukemia, 72.8%; with OVCAR-8 ovarian it was 38.8%; in the assay on OVCAR-5 ovarian, 68.5%; with OVCAR-4 ovarian, 70.8%; in the assay on SK-OV-3 ovarian, 57.8%. The growth was 29.4% in the assay with IGROV1 ovarian; 74.3% in the assay on OVCAR-3 ovarian; 29.1% in the assay on HS 578T breast; 22.1% in the assay with NCI/ADR-RES ovarian; 53.2% with T-47D breast; 29.5% in the assay on BT-549 breast. Further, the growth in the assay with MDA-MB-435 melanoma was 75.5%; with SW-620 colon, 31.3%; with MCF7 breast, 29%; with HCT-116 colon, 37.9%; in the assay with HCC-2998 colon it was 38.1%; with KM12 colon it was 51.1%. For the same compound, the growth in the assay with MDA-MB-468 breast is 24.7%.
As for `Cc1ccc(C2CC(c3ccc(S(=O)(=O)NCCNc4nc(N(C)C)nc(N5CCOCC5)n4)cc3)=Nc3c(N)nc(N)nc3N2)cc1` (configuration not stated), the growth in the assay with SR leukemia is 1.45% (active); in the assay with RPMI-8226 leukemia, 23.4%; in the assay on OVCAR-8 ovarian it was 56.3%; in the assay on OVCAR-5 ovarian, 90%; in the assay on OVCAR-4 ovarian, 55.7%; in the assay on SK-OV-3 ovarian it was 77.2%. In addition, the growth in the assay with IGROV1 ovarian was 50.2%; with OVCAR-3 ovarian it was 64.9%; with HS 578T breast it was 47.8%; with NCI/ADR-RES ovarian, 89.3%; in the assay on T-47D breast, 43.8%; with BT-549 breast, 35.2%. The growth with MDA-MB-435 melanoma is 63.6%; in the assay with SW-620 colon it was 81.2%; in the assay with MCF7 breast it was 27.6%; with HCT-116 colon, 38.7%; in the assay with HCC-2998 colon, 47.9%; with KM12 colon, 47.9%. Also, the growth in the assay with MDA-MB-468 breast was 24.2%.
Consider `CN(C)CCCNC(=S)Nc1ccc(/C=C/c2ccc(Cl)cc2)cc1`, for which the growth was -1.02% (active) in the assay on SR leukemia; 3.25% (active) in the assay with RPMI-8226 leukemia; -40.8% (active) with OVCAR-8 ovarian; -99.6% (active) in the assay on OVCAR-5 ovarian; -68.2% (active) in the assay on OVCAR-4 ovarian; -56.9% (active) in the assay with SK-OV-3 ovarian. The growth was -70.4% (active) in the assay on IGROV1 ovarian; 23.6% in the assay with OVCAR-3 ovarian; 11.7% in the assay with HS 578T breast; -43.6% (active) in the assay with NCI/ADR-RES ovarian; -48.7% (active) in the assay on T-47D breast; -69.2% (active) in the assay on BT-549 breast. Moreover, the growth with MDA-MB-435 melanoma was -90.6% (active); in the assay with SW-620 colon, -41.7% (active); with MCF7 breast, -46.2% (active); in the assay on HCT-116 colon, -11.1% (active); in the assay with HCC-2998 colon, -84.2% (active); with KM12 colon, -36.8% (active). The growth in the assay with MDA-MB-468 breast was -88.7% (active).
As to `Cc1ccc(C(=O)Nc2cc(-n3ccnc3)cc(C(F)(F)F)c2)cc1-n1cc(-c2cnc3cccnn23)nn1`, the growth with SR leukemia was 114%; in the assay with RPMI-8226 leukemia, 85.2%; with OVCAR-8 ovarian it was 103%; in the assay on OVCAR-5 ovarian, 66.6%; in the assay with OVCAR-4 ovarian, 104%; with SK-OV-3 ovarian it was 124%. Also, the growth is 104% in the assay with IGROV1 ovarian; 133% in the assay with OVCAR-3 ovarian; 94.9% in the assay on HS 578T breast; 115% in the assay on NCI/ADR-RES ovarian; 113% with T-47D breast; 247% with BT-549 breast. Besides, the growth in the assay with MDA-MB-435 melanoma was 63.4%; with SW-620 colon, 81.9%; in the assay with MCF7 breast it was 101%; in the assay on HCT-116 colon, 55.1%; in the assay with HCC-2998 colon, 86.3%; in the assay on KM12 colon, 80.1%. Moreover, the growth in the assay on MDA-MB-468 breast is 121%.
For the compound `O=C(CSc1nc2ccccc2c(=O)[nH]1)NNC(=O)c1ccccc1Cl`, the growth with SR leukemia is 113%; in the assay with RPMI-8226 leukemia, 108%; in the assay with OVCAR-8 ovarian, 100%; in the assay with OVCAR-5 ovarian it was 129%; in the assay on OVCAR-4 ovarian, 99.6%; in the assay with SK-OV-3 ovarian it was 103%. Further, the growth is 128% with IGROV1 ovarian; 118% in the assay with OVCAR-3 ovarian; 97.1% with HS 578T breast; 123% with NCI/ADR-RES ovarian; 92.4% with T-47D breast; 160% in the assay on BT-549 breast. Besides, the growth was 101% in the assay with MDA-MB-435 melanoma; 104% in the assay on SW-620 colon; 93.4% in the assay on MCF7 breast; 109% with HCT-116 colon; 113% with HCC-2998 colon; 101% in the assay with KM12 colon. The growth in the assay with MDA-MB-468 breast was 137%.
